Compound activity deposited in PubChem by National Center for Advancing Translational Sciences (NCATS).
An excerpt weighted towards active compounds, which were near 12% of everything screened.
Sfp PPTase inh: qHTS Assay for Inhibitors of Bacillus subtilis Sfp phosphopantetheinyl transferase (PPTase); 4'-phosphopantetheinyl transferase ffp (Bacillus subtilis), Q9F4F7; Biochemical Sfp PPTase activity, qHTS; Potency, µM, for inactives: largest response in the series, negative = inhibition, most hits filed as inhibitors; actives 3.5% (n = 310,000);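 note: the enzyme is Sfp with the accession as filed and its product quenches rhodamine fluorescence; 0% = enzyme reaction without inhibitor and -100% = no enzyme wells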
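Step 1, compound plus 15 nM Sfp-PPTase, 15 min, room temperature. Step 2, add rhodamine-CoA (5 uM) and BHQ-2-YbbR (12.5 uM). Step 3, read 525/598 nm fluorescence at 0 and 30 min.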
G9a inh: qHTS Assay for Inhibitors of Histone Lysine Methyltransferase G9a; Histone-lysine N-methyltransferase EHMT2 (Homo sapiens), Q96KQ7; G9a H3K9 monomethylation, AlphaScreen, 2 h; Potency, µM (series often up to 102 µM), without a hit: at the top dose activity, negative = inhibition, hits mostly inhibitors; actives 8.8% (n = 350,000); AID 504332, 2011; note: % is set by controls: 0 for no effect and ±100 for the full control effect; nearly all actives have a fitted effect of over 75% in size
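Readings reflect AlphaScreen signal from monomethyl-H3K9 antibody detection. HMT at 20 nM; substrate b-H3K9 500 nM; cofactor SAM 20 uM; 2 h RT reaction; compounds tested as titrations in qHTS with 15 min preincubation.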
BAZ2B block: qHTS Assay for Inhibitors of BAZ2B | AlphaScreen BAZ2B-H3K14Ac peptide displacement | Potency, µM (titrated, usually from 114 µM), inactives show at the highest dose activity change, negative = inhibition, hits mostly inhibitors | actives 4.4% (n = 360,000) | AID 504333, 2011; note: % is set by controls: 0 for no effect and ±100 for the full control effect; nearly all actives have a fitted effect of over 60% in size
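Multi-concentration screen (max 110 uM) measuring displacement of acetylated histone H3 peptide from BAZ2B by AlphaScreen, using 50 nM protein, 50 nM peptide and 10 ug/mL streptavidin donor plus Ni-chelate acceptor beads.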
JMJD2A Tudor inh: qHTS Assay for Inhibitors of JMJD2A-Tudor Domain | AlphaScreen JMJD2A-Tudor / H3K4me3 peptide binding | Potency, µM (top dose mostly 114 µM), for inactives: at the top dose activity change, negative = inhibition, hits mostly inhibitors | actives 4.4% (n = 390,000) | AID 504339, 2011; note: % is set by controls: 0 for no effect and ±100 for the full control effect; nearly all actives have a fitted effect of over 50% in size
Target sequence (O75164 whole entry, looked up, the tested form may be a part): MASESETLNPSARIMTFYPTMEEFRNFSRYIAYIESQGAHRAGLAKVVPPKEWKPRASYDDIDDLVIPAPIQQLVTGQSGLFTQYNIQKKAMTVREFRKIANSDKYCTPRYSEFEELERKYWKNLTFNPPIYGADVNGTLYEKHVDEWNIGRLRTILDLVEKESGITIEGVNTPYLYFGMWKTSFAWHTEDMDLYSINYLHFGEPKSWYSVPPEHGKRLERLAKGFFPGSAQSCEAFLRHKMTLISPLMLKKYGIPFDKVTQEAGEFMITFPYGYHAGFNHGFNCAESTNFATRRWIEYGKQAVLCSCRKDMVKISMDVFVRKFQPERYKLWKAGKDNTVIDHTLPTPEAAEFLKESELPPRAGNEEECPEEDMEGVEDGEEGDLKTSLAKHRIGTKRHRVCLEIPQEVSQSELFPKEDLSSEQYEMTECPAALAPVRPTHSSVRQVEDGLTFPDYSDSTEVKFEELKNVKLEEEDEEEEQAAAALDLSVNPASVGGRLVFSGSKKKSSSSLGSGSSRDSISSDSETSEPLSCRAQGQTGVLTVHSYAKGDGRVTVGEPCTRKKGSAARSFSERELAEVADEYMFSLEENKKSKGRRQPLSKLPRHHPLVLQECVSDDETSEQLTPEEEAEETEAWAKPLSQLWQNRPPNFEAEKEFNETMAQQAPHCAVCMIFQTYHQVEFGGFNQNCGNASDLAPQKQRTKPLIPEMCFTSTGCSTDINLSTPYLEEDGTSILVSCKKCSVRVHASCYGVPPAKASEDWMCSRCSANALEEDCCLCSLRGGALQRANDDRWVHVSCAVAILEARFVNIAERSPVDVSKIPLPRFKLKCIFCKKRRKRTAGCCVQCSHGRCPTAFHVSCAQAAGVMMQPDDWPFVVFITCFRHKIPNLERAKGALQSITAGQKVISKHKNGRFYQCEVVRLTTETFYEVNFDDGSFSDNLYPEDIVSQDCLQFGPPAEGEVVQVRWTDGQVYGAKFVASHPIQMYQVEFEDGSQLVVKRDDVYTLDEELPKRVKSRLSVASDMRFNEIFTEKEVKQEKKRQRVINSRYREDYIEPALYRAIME
L3MBTL1 inh: qHTS Assay for the Inhibitors of L3MBTL1; Lethal(3)malignant brain tumor-like protein 1 (Homo sapiens), Q9Y468; AlphaScreen L3MBTL1–H3K9me1 peptide binding; Potency, µM (top dose mostly 57.1 µM), without a hit: at the highest dose activity, negative = inhibition, actives largely listed as inhibitors; actives 0.66% (n = 230,000); note: % is set by controls: 0 for no effect and ±100 for the full control effect; nearly all actives have a fitted effect of over 60% in size
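Displacement of a biotinylated histone H3(1-15) peptide monomethylated at Lys9 (75 nM) from L3MBTL1 (50 nM) was measured by AlphaScreen after a 30 min room-temperature compound incubation; cefsulodin titration served as intraplate control.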
HP1b binding inh: HTS for Inhibitors of HP1-beta Chromodomain Interactions with Methylated Histone Tails; Chromobox protein homolog 1 (Homo sapiens), P83916; AlphaScreen HP1-beta / biotin-H3K9me3 peptide binding; Potency, µM (series often up to 114 µM), inactives show at the highest dose activity change, negative = inhibition, usual class: inhibitors; actives 0.56% (n = 390,000); note: nearly all actives have a fitted effect of over 70% in size
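Compound inhibition of the preformed complex between 50 nM HP1-beta and 50 nM biotinylated H3K9me3 peptide was read by AlphaScreen. Buffer was PBS pH 7.4 with 0.01% Tween-20. Incubations ran 30 min at room temperature, with 10 ug/mL donor/acceptor beads.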
* = called active by the depositor; u = inconclusive; x = no result shown; ! = not active in a repeat; [ ] = remark or other dose. Calls come from the whole dose curve; as a rule, active = well fitted curve in the direction sought with a large enough effect; inconclusive = small, poorly fitted or top-dose-only effect, or another doubt; inactive = no such curve, though single readings can be large; an effect the other way counts as inactive or inconclusive. Potency is the fitted concentration of half-maximal effect.

SMILES	Sfp PPTase inh	G9a inh	BAZ2B block	JMJD2A Tudor inh	L3MBTL1 inh	HP1b binding inh
CCOC(=O)N1CCC(N2Cc3cccc(C(=O)NC(C)c4ccc5c(c4)OCCO5)c3C2=O)CC1 (configuration not stated)	-22%	40µM*	-10%	-32%	x	23%
CC(C)Cc1nnc(NC(=O)c2cccc(S(=O)(=O)N3CCOCC3)c2)s1	x	-40%[59 µM]	7%	-16%	-1%	25%
Cc1ccc(CNC(=O)c2ccc3c(c2)NC(=O)C(CS(=O)(=O)Cc2cccc(F)c2)N3)cc1 (configuration not stated)	x	6.3µM*	-1%[57.1 µM]	89µM*	x	40%
CC(=O)c1sc(-c2ccccn2)nc1C	-4%	35µM*	6%	x	x	x
O=c1[nH]cnc(O)c1C(c1ccc2c(c1)OCO2)c1c(O)nc[nH]c1=O	4%	50µM*	-18%	-18%	4%	16%
CCCn1nnnc1SCC(=O)c1ccc(NC(C)=O)cc1	79µM*	u	3%	-16%	4%	40%
N#Cc1cccc(-c2cncnc2NCc2cccnc2)c1	-2%	13%[0.501 µM]	x	x	x	x
CCN(CC)CCCNc1cc(C)nc2cc(-c3cccs3)nn12	21%	45µM*	-37%	-15%	-1%	28%
Cc1ccc(O)c(NC(=S)NC(=O)/C=C/c2ccco2)c1	-9%	-4%	-24%	-23%	9%	24%
O=C(O)/C(CC(=O)c1ccc(Cl)cc1)=N/Nc1ccc([N+](=O)[O-])cc1[N+](=O)[O-]	2%	-4%[2.33 µM]	40µM*	40µM*	x	-38%
CCOC(=O)/C(=C\c1cccnc1)C(=O)c1cc(C(C)=O)c(Nc2ccccc2)s1	40µM*	10µM*	56µM*	u	x	-11%
CCN(c1ccc(OC)cc1)S(=O)(=O)c1nnc(NC(=O)COc2ccc(F)cc2)s1	3%	-50%	-26%	35µM*!	x	13%
c1ccc2c(c1)[nH]c1ccccc12	x	x	x	-8%	x	23%
CCN(CC)C(=O)c1c(-c2ccccc2)c(-c2ccccc2)nn(C)c1=O	x	-7%[59 µM]	-2%	-14%	x	32%
Cc1cc2nc(-c3ccccn3)c(-c3ccccn3)nc2cc1C	-30%	3%	-8%	x	x	x
Cc1cc(N=Nc2ccc(Cl)cc2)cc(CN2CCCC2)c1O	-12%	x	10µM*	28µM*	u	20µM*
O=C(CNc1ccc(F)cc1Cl)Nc1cccc(S(=O)(=O)N2CCCCC2)c1	x	-1%[12.7 µM]	-9%	-6%	-5%	25%
Nc1cc2c(cc1O)CCCC2	4.5µM*	x	-31%	2.5µM*	u	u
NNS(=O)(=O)c1ccc2c(c1)Cc1cc(S(=O)(=O)NN)ccc1-2	-19%	7.9µM*	-7%	-13%	x	11%
Cc1ccc(N=c2ssnc2Cl)cc1	13µM*	1.6µM*	45µM*	32µM*	-4%	16µM*
COc1cc(C2NC(=S)NC(O)(C(F)(F)F)C2C(=O)c2cccs2)cc(OC)c1O (configuration not stated)	-16%	79µM*	-2%	-8%	-10%	40%
COc1ccc(C2=CC3=C(Br)C(=O)C(C)(OC(=O)c4ccc(Cl)nc4)C(=O)C3=CO2)cc1 (configuration not stated)	-24%	-36%[59 µM]	56µM*	79µM*	x	50µM*
CCN1CCc2c(sc(NC(=O)c3ccc(S(=O)(=O)N(CC)c4ccccc4)cc3)c2C(N)=O)C1	7%	u	-25%	-27%	x	-7%
O=C1c2cccc3c(N4CCOCC4)c([N+](=O)[O-])cc(c23)C(=O)N1c1cccc2ccccc12	-17%	11µM*	u	u	u	-12%
O=C(O)c1ccccc1CSc1ncccc1C(=O)O	45µM*	20µM*	-26%	20µM*	-6%	3%
SMILES	Sfp PPTase inh	G9a inh	BAZ2B block	JMJD2A Tudor inh	L3MBTL1 inh	HP1b binding inh
O=C(c1ccco1)N1CCN(CCCCN2C(=O)c3ccccc3C2=O)CC1	3%	-30%[59 µM]	17%	-12%	3%	40%
CCN(CC)CCCNC(=O)c1ccc2c(c1)NC(=O)C(CS(=O)(=O)Cc1ccc(F)cc1Cl)N2 (configuration not stated)	x	10µM*	-10%	-18%	x	11%
COCC(=O)N1CCC[C@@]2(CCN(C(c3ccccc3)c3ccccc3)C2)C1	15%	1%[12.7 µM]	x	x	x	x
COc1ccc(N2Cc3cccc(C(=O)Nc4cc(C)cc(C)c4)c3C2=O)cc1	x	-30%[59 µM]	u	u	x	-1%
COc1ccc(-n2nnnc2-c2cccnc2)cc1	25%	-4%[59 µM]	2%	-3%	x	50%
COc1ccc(C(=O)N2c3ccccc3C(C)(c3ccc(Cl)cc3)CC2(C)C)cc1 (configuration not stated)	x	-1%[59 µM]	-2%	-3%	x	44%
CCn1ncc(CNC(=O)CCCSc2nc(-c3ccco3)cc(C(F)(F)F)n2)c1C	-24%	16µM*	-9%	-6%	-8%	23%
COc1cc(/C=C2/SC(N)=NC2=O)ccc1Oc1ccc([N+](=O)[O-])cc1[N+](=O)[O-]	-10%	0%[59 µM]	7%	-8%	-12%	44%
Cc1oc(-c2cccc(Cl)c2)nc1CN1CCC(C(=O)N2CCN(c3ccccc3F)CC2)CC1	-19%	u	-37%	u	-13%	11%
CC(=O)N1c2ccccc2C(C)(c2ccc(C)cc2)CC1(C)C (configuration not stated)	x	-7%[59 µM]	11%	18%	x	20%
COc1ccc(Cc2nc(-c3cccs3)no2)cc1	-5%	113%	67%	119%	7%[11.4 µM]	173%
CCOc1ccc(N(CC)S(=O)(=O)N2CCCC(C(=O)NCc3ccccc3Cl)C2)cc1 (configuration not stated)	x	-8%[59 µM]	-10%	-7%	x	40%
CCn1c2ccccc2c2cc(Nc3cc(C)nc4ncnn34)ccc21	-25%	45µM*	-30%	u	u	-5%
Fc1ccc(NC(=S)Nc2cccc3cnccc23)cc1	2.8µM*	35µM*	-36%	-14%	-17%	-12%
O=C(CSc1nnc(C2CC2)n1-c1ccccc1)Nc1ccc(N2CCOCC2)cc1	-7%	56µM*	-30%	-12%	x	26%
CN(C)CCCN(C(=O)COc1ccccc1)c1nc2ccc(Cl)cc2s1	-16%	u	x	-22%	x	4%
O=C(CC(C(=O)O)N1CCOCC1)Nc1ccc(Cl)cc1 (configuration not stated)	-9%	u	10%	45µM*	4%	10%
CCn1c(CNC(=O)Cc2ccc(OC)cc2)nnc1SCCOc1ccccc1	6%	3%	2%	-9%	x	27%
CCOC(=O)c1scc(-c2ccccc2)c1S(=O)(=O)Nc1cc(Cl)c(OC)cc1OC	x	10µM*	u	-24%	x	u
Cc1c(C(C)(C(=O)O)c2c(C)n(C)c3ccccc23)c2ccccc2n1C	2%	56%[0.501 µM]	u	x	-6%	x
COc1ccc(-c2ccc([C@H]3[C@H]4C=CC[C@@H](C)[C@@H]4C(=O)N3Cc3ccccc3)c(F)c2)cc1OC	22µM*	u	-26%	-31%	x	13%
O=C(CN1CCN(c2ccccc2O)CC1)Nc1ccc(S(=O)(=O)N2CCCCCC2)cc1	x	45µM*	-6%	-23%	-12%	2%
CCOC(=O)Cc1csc(NC(=O)c2sc3nc4cc(C)ccc4cc3c2N)n1	u	71µM*	13%	40µM*	1%	3%
